Measurements reported in PubChem BioAssay AID1159580 (chemical genetic matrix, 2015).
Among all 5,500 compounds or so, about 2,000 (36%) were called active. Inconclusive results (about 18%) are left out. Cut-off read from the data, not from the text of the source: active = normalized growth mostly below about 0.91 (no sharp cut-off); inconclusive = no clear call, values can overlap the other calls; inactive = mostly above about 0.92. The list shows a part of the results.

Assay: chemical genetic growth profiling, strain panel (AID 1159580);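 note: tested at 20 µM; growth read once vehicle control cultures reached saturation at 30 °C; 1 = growth at the plate median or of vehicle wells; lower values mean less growth of the strain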
Conditions: growth OD

Measured: normalized growth

Cn1nnnc1SCC1=C(C(=O)O)N2C(=O)C(NC(=O)C(O)c3ccccc3)C2SC1 (configuration not stated)
inactive: S. cerevisiae deletion strains, locus YJR075W, strain HOC1, active compounds read low 1.01 | S. cerevisiae deletion strains, locus YKL009W, strain mrt4, active compounds read low 1.01 | S. cerevisiae deletion strains, locus YKL068W, active compounds read low 1.01 | S. cerevisiae deletion strains, locus YKL085W, strain MDH1 (second series), active compounds read low 1.01 | S. cerevisiae deletion strains, locus YKL085W, strain MDH1, active compounds read low 1.01 | S. cerevisiae deletion strains, locus YKL160W, strain elf1, active compounds read low 0.95 | S. cerevisiae deletion strains, locus YKL190W, strain CNB1, active compounds read low 1.02 | S. cerevisiae deletion strains, locus YKR001C, strain vps1, active compounds read low 1 | S. cerevisiae deletion strains, locus YKR026C, strain gcn3, active compounds read low 0.974 | S. cerevisiae deletion strains, locus YKR091W, strain srl3, active compounds read low 0.981 | S. cerevisiae deletion strains, locus YLL001W, strain dnm1, active compounds read low 0.955 | S. cerevisiae deletion strains, locus YLL026W, active compounds read low 0.989 | S. cerevisiae deletion strains, locus YLL041C, strain sdh2, active compounds read low 0.968 | S. cerevisiae deletion strains, locus YLR027C, strain aat2, active compounds read low 0.982 | S. cerevisiae deletion strains, locus YLR039C, strain RIC1, active compounds read low 0.991 | S. cerevisiae deletion strains, locus YLR058C, strain SHM2, active compounds read low 1.02 | S. cerevisiae deletion strains, locus YLR102C, strain apc9, active compounds read low 1 | S. cerevisiae deletion strains, locus YLR113W, strain HOG1, active compounds read low 0.938 | S. cerevisiae deletion strains, locus YLR221C, strain rsa3, active compounds read low 0.98 | S. cerevisiae deletion strains, locus YLR258W, strain gsy2, active compounds read low 0.981 | S. cerevisiae deletion strains, locus YLR262C, strain YPT6 (second series), active compounds read low 0.973 | S. cerevisiae deletion strains, locus YLR262C, strain YPT6, active compounds read low 1.1 | S. cerevisiae deletion strains, locus YLR268W, strain sec22, active compounds read low 0.988 | S. cerevisiae deletion strains, locus YLR320W, strain mms22, active compounds read low 0.952 | S. cerevisiae deletion strains, locus YLR330W, strain CHS5, active compounds read low 1.01 | S. cerevisiae deletion strains, locus YLR342W, strain FKS1 (second series), active compounds read low 1.02 | S. cerevisiae deletion strains, locus YLR342W, strain FKS1, active compounds read low 0.972 | S. cerevisiae deletion strains, locus YLR357W, strain rsc2, active compounds read low 0.952 | S. cerevisiae deletion strains, locus YLR370C, strain arc18, active compounds read low 0.967 | S. cerevisiae deletion strains, locus YLR371W, strain rom2, active compounds read low 0.999 | S. cerevisiae deletion strains, locus YLR384C, strain iki3, active compounds read low 0.962 | S. cerevisiae deletion strains, locus YLR418C, strain cdc73, active compounds read low 1 | S. cerevisiae deletion strains, locus YML016C, strain PPZ1, active compounds read low 1.01 | S. cerevisiae deletion strains, locus YML032C, strain rad52, active compounds read low 1 | S. cerevisiae deletion strains, locus YML120C, strain ndi1, active compounds read low 0.964 | S. cerevisiae deletion strains, locus YML124C, strain tub3, active compounds read low 1.01 | S. cerevisiae deletion strains, locus YMR058W, strain fet3, active compounds read low 0.966 | S. cerevisiae deletion strains, locus YMR078C, strain ctf18, active compounds read low 1 | S. cerevisiae deletion strains, locus YMR125W, strain sto1, active compounds read low 0.973 | S. cerevisiae deletion strains, locus YMR129W, active compounds read low 0.981 | S. cerevisiae deletion strains, locus YMR205C, strain PFK2, active compounds read low 0.959 | S. cerevisiae deletion strains, locus YMR223W, strain ubp8, active compounds read low 1.01 | S. cerevisiae deletion strains, locus YMR231W, strain pep5, active compounds read low 0.971 | S. cerevisiae deletion strains, locus YMR263W, strain SAP30, active compounds read low 1.03 | S. cerevisiae deletion strains, locus YMR307W, strain GAS1, active compounds read low 0.993 | S. cerevisiae deletion strains, locus YNL067W, strain RPL9B, active compounds read low 1.03 | S. cerevisiae deletion strains, locus YNL071W, strain lat1, active compounds read low 0.978 | S. cerevisiae deletion strains, locus YNL128W, strain TEP1, active compounds read low 1.03 | S. cerevisiae deletion strains, locus YNL153C, strain GIM3, active compounds read low 1.03 | S. cerevisiae deletion strains, locus YNL183C, strain NPR1, active compounds read low 0.926 | S. cerevisiae deletion strains, locus YNL209W, strain ssb2, active compounds read low 0.982 | S. cerevisiae deletion strains, locus YNL233W, strain BNI4, active compounds read low 1.02 | S. cerevisiae deletion strains, locus YNL248C, strain rpa49, active compounds read low 0.968 | S. cerevisiae deletion strains, locus YNL250W, strain rad50, active compounds read low 1.01 | S. cerevisiae deletion strains, locus YNL271C, strain bni1, active compounds read low 1.01 | S. cerevisiae deletion strains, locus YNL298W, strain CLA4, active compounds read low 1.01 | S. cerevisiae deletion strains, locus YNL307C, strain MCK1, active compounds read low 1 | S. cerevisiae deletion strains, locus YNL322C, strain KRE1 (second series), active compounds read low 0.97 | S. cerevisiae deletion strains, locus YNL322C, strain KRE1, active compounds read low 1.02 | S. cerevisiae deletion strains, locus YNR049C, strain mso1, active compounds read low 0.972 | S. cerevisiae deletion strains, locus YNR052C, strain pop2, active compounds read low 0.997 | S. cerevisiae deletion strains, locus YOL006C, strain TOP1, active compounds read low 1.05 | S. cerevisiae deletion strains, locus YOL012C, strain htz1 0.993 | S. cerevisiae deletion strains, locus YOL147C, strain pex11, active compounds read low 0.999 | S. cerevisiae deletion strains, locus YOR001W, strain rrp6, active compounds read low 0.967 | S. cerevisiae deletion strains, locus YOR061W, strain CKA2, active compounds read low 1.02 | S. cerevisiae deletion strains, locus YOR069W, strain VPS5, active compounds read low 1.01 | S. cerevisiae deletion strains, locus YOR070C, strain gyp1, active compounds read low 0.979 | S. cerevisiae deletion strains, locus YOR080W, strain dia2, active compounds read low 0.97 | S. cerevisiae deletion strains, locus YOR083W, strain WHI5, active compounds read low 0.958 | S. cerevisiae deletion strains, locus YOR106W, strain vam3, active compounds read low 0.945 | S. cerevisiae deletion strains, locus YOR136W, strain idh2, active compounds read low 0.995 | S. cerevisiae deletion strains, locus YOR144C, strain elg1, active compounds read low 1 | S. cerevisiae deletion strains, locus YOR184W, strain ser1, active compounds read low 0.99 | S. cerevisiae deletion strains, locus YOR231W, strain MKK1, active compounds read low 0.996 | S. cerevisiae deletion strains, locus YOR265W, strain rbl2, active compounds read low 0.975 | S. cerevisiae deletion strains, locus YOR270C, strain vph1, active compounds read low 0.974 | S. cerevisiae deletion strains, locus YOR290C, strain snf2, active compounds read low 0.924 | S. cerevisiae deletion strains, locus YOR316C, strain cot1, active compounds read low 0.996 | S. cerevisiae deletion strains, locus YPL051W, strain arl3, active compounds read low 0.964 | S. cerevisiae deletion strains, locus YPL055C, strain LGE1, active compounds read low 1.07 | S. cerevisiae deletion strains, locus YPL078C, strain atp4, active compounds read low 0.968 | S. cerevisiae deletion strains, locus YPL106C, strain sse1, active compounds read low 0.958 | S. cerevisiae deletion strains, locus YPL240C, strain hsp82, active compounds read low 0.991 | S. cerevisiae deletion strains, locus YPL241C, strain CIN2, active compounds read low 1.01 | S. cerevisiae deletion strains, locus YPL256C, strain CLN2, active compounds read low 0.987 | S. cerevisiae deletion strains, locus YPR119W, strain clb2, active compounds read low 0.991 | S. cerevisiae deletion strains, locus YPR141C, strain kar3, active compounds read low 1 | S. cerevisiae deletion strains, locus YPR163C, strain tif3, active compounds read low 0.994 | S. cerevisiae deletion strains, locus YPR167C, strain met16, active compounds read low 1.01 | S. cerevisiae deletion strains, strain wtn01, active compounds read low 1 | S. cerevisiae strains, strain wild type, active compounds read low 1.02
